Only some compounds are listed: those with a hit (about 4.1% of all), similar ones and a draw of the others.
DAX1 inh-1: DAX1 (NR0B1) inhibitors, primary screen, cell-based, HEK293, Gal4-DAX1, luciferase luminescence | HEK293 Gal4-DAX1 luciferase reporter | AID 504766, 2011 | Nuclear receptor subfamily 0 group B member 1 (Homo sapiens), P51843 | inhibition, % at 6.75 µM | 340,000 compounds, 0.99% hits;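 active = inhibition above the mean over all tested compounds plus 3 SD, cut at about 4.2% in these data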;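 also: 0% = DAX1-transfected cells with DMSO and 100% = empty-vector control cells with DMSO; inhibition shows as a rise in luminescence from relieved DAX1 repression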
Target sequence (P51843 207-470 limits assumed): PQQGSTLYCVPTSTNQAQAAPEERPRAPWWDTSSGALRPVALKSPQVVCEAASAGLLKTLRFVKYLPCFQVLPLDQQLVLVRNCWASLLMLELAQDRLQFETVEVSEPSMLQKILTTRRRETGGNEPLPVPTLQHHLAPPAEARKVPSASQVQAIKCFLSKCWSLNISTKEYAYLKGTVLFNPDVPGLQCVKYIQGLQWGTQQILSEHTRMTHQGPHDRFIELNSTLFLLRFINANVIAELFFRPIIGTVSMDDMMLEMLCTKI
DAX1 inh-2: DAX1 (NR0B1) inhibitors on StAR promoter, primary screen, cell-based, luminescence, SF-1 (NR5A1), full-length DAX-1. HEK293T StAR-luciferase reporter, SF-1/DAX-1 repression relief. inhibition, % at 6.8 µM. 370,000 compounds, 1.1% hits. AID 652010, 2013;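 active = inhibition above the mean over all tested compounds plus 3 SD, cut at about 3.6% in these data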;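 also: 0% = DAX-1 cells with DMSO and 100% = cells lacking DAX-1 with DMSO; higher inhibition means more luminescence from relief of DAX-1 repression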
hcDAF12 agonist: H. contortus DAF-12 nuclear receptor activators, primary screen, cell-based, luminescence, HEK293, lit1-tk-luc reporter. HEK293 hcDAF-12 lit1-tk-luc reporter; 0% DMSO, 100% Δ7-dafachronic acid. activation, % at 6.8 µM. 370,000 compounds, 1.4% hits. AID 652067, 2013;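 active = activation above the mean of all tested compounds plus 3 SD, cut at about 5.5% in these data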;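 also: 100% = response to 3 µM Δ7-dafachronic acid high control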
hgDAF12 agonist: H. glycines DAF-12 receptor agonists, primary screen, cell-based, luminescence, HEK293, GAL4 fusion, UAS-luciferase; HEK293 GAL4-hgDAF12 UAS-luciferase reporter, agonist luminescence; normalized to butyrate control; 370,000 compounds, 1.8% hits; Nuclear hormone receptor DAF-12 (Heterodera glycines), GAL4 fusion; activation, % at 6.8 µM; AID 687014, 2013;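 active = activation above a cutoff set at the mean of all screened compounds plus 3 SD, cut at about 10% in these data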;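 also: 0% = DMSO wells and 100% = sodium butyrate wells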
ssDAF12 agonist: S. stercoralis DAF-12 nuclear receptor activators, primary screen, cell-based, luminescence, HEK293, GRIP1 co-expression, lit1-tk-luc; Nuclear hormone receptor DAF-12 (Strongyloides stercoralis); HEK293 ssDAF-12/GRIP1 lit1-tk-luc reporter; % of 3 µM dafachronic acid response; activation, % at 6.8 µM; 370,000 compounds, 1% hits; AID 652126, 2013;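 active = activation above the mean over all tested compounds plus 3 SD, cut at about 0.9% in these data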;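 also: 0% = DMSO-only wells and 100% = 3 µM delta7-dafachronic acid wells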
Numbers without * were called inactive; . = no result given.

SMILES	DAX1 inh-1	DAX1 inh-2	hcDAF12 agonist	hgDAF12 agonist	ssDAF12 agonist
CC1(C(=O)NS(=O)(=O)c2ccccc2Cl)CCN1C(=O)C/C=C/c1ccccc1 (stereo unspecified)	.	0	0	12*	-1
COC(=O)c1sc2nc(-c3ccco3)ccc2c1N	3	3	3	11*	0
COc1ccc(Nc2ccc([N+](=O)[O-])cc2[N+](=O)[O-])cc1	6.3*	0	-1	-1	-2
COC(=O)c1sc(Nc2ccccc2)nc1C	1	1	2	8	0
O=C(NNC(=O)c1ccc(NC(=O)C2CC2)cc1)c1ccc(F)cc1	1	2	-1	2	-2
C=CCn1cnc2c(nnn2Cc2ccc(F)cc2)c1=O	4.6*	0	-2	0	-1
O=C(NC1CCCc2ccccc21)C1CCN(c2c3c(nc4ncnn24)CCC3)CC1 (stereo unspecified)	-1	0	-1	0	1.1*
CCCCn1cnc2sc(-c3ccccc3)cc2c1=O	3	2	2	10*	0
O=C(CN1C(=O)c2cccc3cccc1c23)Nc1ccc2c(c1)OCO2	4.4*	-1	-1	3	-2
O=[N+]([O-])c1ccccc1Oc1ccccc1Cl	1	0	1	2	-1
CC(Sc1ccccn1)C(=O)NC1CCCC1 (stereo unspecified)	-1	4.4*	0	5	-1
Cc1nc2c(-c3ccccc3)c[nH]n2c(=O)c1Cc1ccccc1	5.7*	2	1	6	-1
Cc1ccc(C)c(NC(=S)NNC(=O)c2cc3c(s2)CCC(C)C3)c1 (stereo unspecified)	1	0	-1	1	-1
O=C(Nc1ccccn1)N1CCOCC1	2	0	1	3	-1
Cc1ccc(C(=O)COC(=O)CNC(=O)c2ccc(N3C(=O)c4ccccc4C3=O)cc2)cc1C	1	0	1	0	-1
O=C(/C=C/Nc1ccc(F)c(F)c1)c1ccc(Br)cc1	1	3	5	12*	-1
O=C(COc1ccc(Cl)cc1Cl)OCC(=O)N1CCCc2ccccc21	9.8*	1	5	4	1
O=C(NCc1nnnn1-c1ccc(F)cc1)c1ccc2c(c1)OCO2	1	0	-1	0	-1
CCCCc1cc(=O)oc2cc(C)cc(OCC(=O)N3C[C@H]4C[C@@H](C3)c3cccc(=O)n3C4)c12	7.0*	1	-1	1	-1
O=C(CSc1ncccn1)c1ccccc1Br	4.3*	0	0	3	-1
Cc1[nH]c2ccccc2c1/C=N/NC(=O)c1ccccc1	4.5*	0	0	6	-1
C[C@H]1[C@@H](OC(=O)Nc2ccc(C#N)cc2)CC[C@@]23CCCN2C(=O)CCC[C@@H]13	.	.	-4	-2	-2
O=C(/C=C/c1ccccc1)Nc1cccc(C(=O)NCc2ccccc2)c1	.	0	-2	2	-1
O=C1CCC[C@H]2C[C@H](NCc3ccc(Cl)c(C(F)(F)F)c3)CC[C@]23CCCN13	.	.	-1	0	-1
Cc1ccc(SCC(=O)NCCc2ccccc2)cc1	1	0	0	-1	1.7*
O=C(CSc1ccccc1)NCCc1ccc(F)cc1	1	0	-1	2	-1
Cc1cc(C)cc(C(=O)Nc2nc3ccccc3[nH]2)c1	1	0	1	7	-1

Screens from PubChem BioAssay.
